Source: ChEMBL document CHEMBL3433997, “St. Jude Leishmania screening dataset” (2016)

Columns and labels:
Assay type in all cases: functional
[1] = target: Solute carrier family 2, facilitated glucose transporter member 1 (Homo sapiens) (UniProt P11166); assay: ST_JUDE_LEISH: Cytotoxicity at 2uM final concentration against transgenic Leishmania Mexicana promastigotes LmGLUT1 that are glucose transport deficient and complemented with the human glucose transporter GLUT1. Activity is measured by DNA content using SYBR green in vitro
[2] = target: Hexose transporter 1 (Plasmodium falciparum) (UniProt O97467); assay: ST_JUDE_LEISH: Cytotoxicity at 2uM final concentration against transgenic Leishmania Mexicana promastigotes LmPfHT that are glucose transport deficient and complemented with the Plasmodium falciparum hexose transporter. Activity is measured by DNA content using SYBR green in vitro
[3] = target: Glucose transporter (Leishmania mexicana) (UniProt O61059); assay: ST_JUDE_LEISH: Cytotoxicity at 2uM final concentration against transgenic Leishmania Mexicana promastigotes LmGT2 that are glucose transport deficient and complemented with the L. Mexicana glucose transporter 2. Activity is measured by DNA content using SYBR green in vitro

Sequence of Solute carrier family 2, facilitated glucose transporter member 1 (Homo sapiens) (P11166 whole entry): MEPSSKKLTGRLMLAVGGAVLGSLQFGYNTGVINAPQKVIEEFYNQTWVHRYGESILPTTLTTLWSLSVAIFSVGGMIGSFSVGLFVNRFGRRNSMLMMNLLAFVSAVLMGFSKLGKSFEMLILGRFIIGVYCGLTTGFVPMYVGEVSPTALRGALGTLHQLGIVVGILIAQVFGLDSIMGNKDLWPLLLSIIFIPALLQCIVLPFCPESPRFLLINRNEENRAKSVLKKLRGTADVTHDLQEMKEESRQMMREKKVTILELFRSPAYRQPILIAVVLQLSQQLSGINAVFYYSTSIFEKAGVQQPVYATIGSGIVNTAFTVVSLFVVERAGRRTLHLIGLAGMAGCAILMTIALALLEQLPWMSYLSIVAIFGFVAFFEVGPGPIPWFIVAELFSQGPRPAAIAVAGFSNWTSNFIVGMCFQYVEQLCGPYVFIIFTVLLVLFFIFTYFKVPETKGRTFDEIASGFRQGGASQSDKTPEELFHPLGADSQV

SMILES	inhibition [1]	inhibition [2]	inhibition [3]
O=[N+]([O-])c1c(O)nc2c(c1O)CCC2	4.52%	4.36%	4.11%
O=C(Nc1cn(-c2ccc(OCc3cccc(F)c3)c(Cl)c2)c2ncncc12)c1ccncc1	1.53%	1.05%	2.96%
COc1cc(Nc2nccc(-c3c(-c4cccc(NC(=O)c5c(F)cccc5F)c4)nn4ccccc34)n2)cc(OC)c1OC	20.8%	24.9%	8.03%
